# Laboratory results from PubChem BioAssay (NCATS).
# The other results are listed elsewhere or left out. Records with an inconclusive call do not appear. Activity calls are given as the source filed them. Calls come from the whole dose curve; as a rule, active = well fitted inhibition curve with a large enough effect; inconclusive = small, poorly fitted or top-dose-only effect; inactive = flat fitted curve, though single readings scatter.
# Assay: qHTS Assay for Inhibitors of Fructose-1,6-bisphosphate Aldolase from Giardia Lamblia: Mammalian cellular toxicity (AID 2786);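 note: compound exposure lasted 48 h before reading; nearly all actives have a fitted effect of over 60% in size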
# Settings: mammalian cell viability counter-screen; series mostly up to 57.5 µM; viability change, negative = toxicity: at the top concentration
# Excerpt: NIH Chemical Genomics Center [NCGC]
# NIH Molecular Libraries Probe Production centers Network [MLPCN]
# Assay Provider: Osnat Herzberg, University of Maryland
# The objective of this project is to obtain compounds that inhibit Giardia lamblia growth. G. lamblia is a human pathogen which afflicts impoverished nations; it is the most common cause of outbreaks of diarrhea in the United States. During the course of our study of potential drug targets in Giardia, we have identified the Class II (Zn2+ functions in electrophilic catalysis) fructose-1,6-bisphosphate aldolase (FBPA) as an excellent candidate for drug targeting. FBPA is a key glycolytic pathway enzyme, essential for G. lamblia survival. The human FBPA belongs to the Class I aldolases, which have a different substrate binding site structure and a radically different catalytic mechanism (employing a lysine-Schiff base intermediate). Therefore, affinity-based or mechanism-based inhibitors of the Giardia FBPA are expected not to interfere with the catalytic function of the human FBPA.
# A glyceraldehyde-3-phosphate dehydrogenase/triose phosphate isomerase/NAD/arsenate coupled assay was adapted to the 1536-well HTP format for use in the primary screen. This was done by coupling it to a diaphorase/resazurin/resorufin reaction that can be monitored by fluorescence (excitation, 544 nm; emission, 590 nm). Compounds identified in this screen will be further evaluated by coupling the glycerol-3-phosphate/triose phosphate isomerase/NADH assay to a phenazine methosulfate/tetranitroblue tetrazolium color reaction. False positives due to the dehydrogenases and diaphorase inhibition will be eliminated, and selectivity assay will triage inhibitors of mammalian triose phosphate isomerase and the Class I FBPA. G. lamblia FBPA inhibitors identified by the in vitro analyses will be examined for growth inhibition of Giardia trophozoites, and for cytotoxicity in human cells.
# This assay addresses whether hits in the primary screen are cytotoxic to mammalian cells, using Chinese hamster ovary cells as a surrogate.
# 2uL/well media was dispensed per well into 1536-well white solid-bottom plates using Multidrop Combi dispenser. Subsequently, 23 nL/well compound solutions or DMSO controls were dispensed to the assay plates via a pintool workstation. The Chinese hamster ovary (CHO) cells were grown in T225 flasks to 70% confluence under a standard cell culture condition (ATCC), detached with 0.25% Trypsin/EDTA, and seeded at 250 cells/well in 5uL medium (Dulbecco's Modified Eagle Medium, 10% fetal bovine serum, 1x penicillin/streptomycin). The plates were incubated at 37 °C with 5% CO2 and 95% humidity for 48 hours, and then ATP content was measured following the addition of 4uL/well of ATPlite reagent and a 20 min incubation on a ViewLux plate reader.
# Keywords: Fructose-bisphosphate aldolase, FBPA , Giardia lamblia , Giardia, HTS, Inhibitors
# % is set by controls: 0 for no effect and ±100 for the full control effect; potency is the fitted concentration of half-maximal effect.
Compound,"viability change, negative = toxicity",Potency
O=C(NC(=S)Nc1ncccn1)c1ccccc1Br,-18.1% (inactive),–
CC(C)(c1ccccc1)c1ccc(OCCN2CCCC2)cc1,7.3% (inactive),–
O=[N+]([O-])c1cc([N+](=O)[O-])c2cccnc2c1O,21.6% (inactive),–
OCCN1CCN(C(=S)c2ccc(-c3ccccc3)cc2)CC1,6.87% (inactive),–
C/C(=N\NC(N)=S)c1cccnc1,3.52% (inactive),–
CCN(CC(=O)Nc1ccc(S(=O)(=O)N2CCCC2)cc1)CC(=O)Nc1cccc(OC)c1,-4.57% (inactive),–
O=C(CN1CCN(Cc2ccccc2)CC1)Nc1ccc(F)c(F)c1,15.6% (inactive),–
CN(C)CCOc1ccc(Cl)cc1C(C)(C)C,-4.49% (inactive),–
Cc1cc(C)n(-c2ccc(Cl)c(C(=O)O)n2)n1,7.82% (inactive),–
COc1ccc(OC)c(Nc2nc(-c3ccc(O)c(O)c3)cs2)c1,-22.2% (inactive),–
C=C(C)CNC(=S)N/N=C/c1ccccc1OCC(=O)O,21.4% (inactive),–
Cn1c(=O)[nH]c(=O)c2c1[nH]c(=S)n2Cc1ccccc1,0.432% (inactive),–
Cc1nnc(SCC2=C(C(=O)O)N3C(=O)C(NC(=O)Cn4nc(C)c(Cl)c4C)C3SC2)s1 (stereo not given),3.23% (inactive),–
O=C(Nc1ccccc1Cl)O/N=C(/c1ccccc1)c1ccccn1,0.929% (inactive),–
Oc1[nH]c2ccc(Br)cc2c1N=Nc1nn[nH]n1,-1.69% (inactive),–
O=S(=O)(c1ccc(NC(=S)NN=C(C2CC2)C2CC2)cc1)N1CCOCC1,1.01% (inactive),–
O=C(N/N=C/c1ccccn1)c1cccnc1,-13.3% (inactive),–
COc1ccccc1CN1CCN(Cc2cc(OC)c(OC)cc2OC)CC1,3.82% (inactive),–
O=C(CN1C(=O)COc2ccccc21)Nc1ccc(F)cc1,-16.3% (inactive),–
O=C(CSc1cccc[n+]1[O-])c1ccc(-c2ccccc2)cc1,-27.7% (inactive),–

Compound,"viability change, negative = toxicity",Potency
CCN(CC(=O)NC(=O)NCc1ccccc1)Cc1nc2ccccc2c(=O)[nH]1,-3.84% (inactive),–
CNC(=S)N/N=C/c1ccc(N2CCOCC2)s1,-3.94% (inactive),–
Cc1csc(NC(=O)CN2CCCCCC2)n1,-7.59% (inactive),–
Cc1ccc(C(=O)Nc2nnc(C3=COCCO3)o2)cc1C,0.426% (inactive),–
O=C1CCCN1CCCNC(=S)Nc1ccc(F)c(Cl)c1,-9.81% (inactive),–
O=C(Nc1nnc(-c2ccco2)o1)c1ccc(S(=O)(=O)N2CCOCC2)cc1,8.14% (inactive),–
COc1ccc(CN2CCN(Cc3ccc(OC)c(OC)c3OC)CC2)cc1,-1.43% (inactive),–
CN1CCCc2cc(C#N)c(=O)[nH]c21,-2.91% (inactive),–
CCN1CCc2c(C#N)c(NCc3ccccc3)nc(NCCO)c2C1,16.3% (inactive),–
CN1CCN(CCCCOc2ccccc2-c2ccccc2)CC1,-3.92% (inactive),–
COCCN(C(=S)Nc1ccccc1OC)C1CCN(C(C)C)CC1,1.84% (inactive),–
C=CCc1cc(C)ccc1OCCCn1ccnc1,19.1% (inactive),–
COc1cc(CN2CCN(Cc3ccc(C)cc3)CC2)c([N+](=O)[O-])cc1OC,-16% (inactive),–
CC(=O)NC1CCN(CC(=O)Nc2nccs2)CC1,-4% (inactive),–
O=c1[nH]c(=S)[nH]c2[nH]c(=S)[nH]c12,-1.2% (inactive),–
CN1C(=O)/C(=C\c2ccc(-c3ccccc3)o2)SC1=S,-4.51% (inactive),–
CCc1ccc2c(c1)C1(NN=C(c3ccccc3)S1)C(=O)N2 (stereo not given),–,25.1 µM (active)
Cc1ccc(S(=O)(=O)NNC(=S)NC(C)(C)C)cc1,-3.18% (inactive),–
COC(=O)CC1=NN(c2nc(C)cc(C)n2)C(=O)C1,1.41% (inactive),–
CC1CCCN(S(=O)(=O)c2ccc(C(=O)Nc3nnc(-c4ccncc4)o3)cc2)C1 (stereo not given),-6.34% (inactive),–
